Legend:
Assay in all cases: DAPPL (digital affinity profiling via proximity ligation, sequencing); 10 mM Tris-HCl pH 7.5, 50 mM NaCl, 1 mM DTT, 4% glycerol, room temperature, 30 min; GST-TFs on glutathione beads, 16-mer random dsDNA library, 0.1% formaldehyde crosslink after washing; high values mean tight binding
FLI1 = target: T1, FLI1 (Homo sapiens, UniProt Q01543 1-452); conditions: protein: recombinant; tags: N-terminal GST; dsDNA, one strand shown
T1 sequence: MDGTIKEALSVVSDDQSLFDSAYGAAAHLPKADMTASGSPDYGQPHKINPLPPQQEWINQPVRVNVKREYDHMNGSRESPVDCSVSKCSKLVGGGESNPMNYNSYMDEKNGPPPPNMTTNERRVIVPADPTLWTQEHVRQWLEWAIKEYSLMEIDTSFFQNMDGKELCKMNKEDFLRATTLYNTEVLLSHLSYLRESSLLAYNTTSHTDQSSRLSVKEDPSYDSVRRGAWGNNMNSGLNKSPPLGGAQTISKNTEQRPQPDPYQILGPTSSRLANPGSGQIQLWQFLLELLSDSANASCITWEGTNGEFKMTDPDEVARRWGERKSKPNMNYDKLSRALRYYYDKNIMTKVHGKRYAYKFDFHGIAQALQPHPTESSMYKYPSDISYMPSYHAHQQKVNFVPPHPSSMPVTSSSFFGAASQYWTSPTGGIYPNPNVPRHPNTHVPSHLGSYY
Outline: (§1)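 Yeast served to express human transcription factors as GST fusions, which were then captured on glutathione beads and labelled with DNA barcodes. Pooled with a tag-only sample, they were incubated with 200 nmole of a 16-mer random double-stranded DNA library for 30 min at room temperature in Tris/NaCl/DTT/glycerol buffer, washed, crosslinked with 0.1% formaldehyde, ligated by proximity, amplified by PCR and sequenced. Dividing each hexamer's read frequency for a factor by its frequency for the tag-only sample gives the binding signal.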

GABPA = target: T2, GABPA (Homo sapiens, UniProt Q06546 1-454); conditions: protein: recombinant; tags: N-terminal GST; dsDNA, one strand shown
T2 sequence: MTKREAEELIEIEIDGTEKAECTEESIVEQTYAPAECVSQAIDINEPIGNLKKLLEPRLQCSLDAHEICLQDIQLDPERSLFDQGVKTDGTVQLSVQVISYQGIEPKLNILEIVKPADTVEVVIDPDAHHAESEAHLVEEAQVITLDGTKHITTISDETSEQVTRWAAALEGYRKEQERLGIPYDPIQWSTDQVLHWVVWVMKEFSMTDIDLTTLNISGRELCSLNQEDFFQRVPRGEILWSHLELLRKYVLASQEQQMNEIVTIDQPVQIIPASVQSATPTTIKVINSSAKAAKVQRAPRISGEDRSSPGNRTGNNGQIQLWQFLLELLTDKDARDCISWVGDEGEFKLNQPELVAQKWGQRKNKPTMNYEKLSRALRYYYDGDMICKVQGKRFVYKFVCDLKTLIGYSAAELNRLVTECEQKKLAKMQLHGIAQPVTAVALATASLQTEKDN
Outline: as §1

ERG = target: T3, ERG (Homo sapiens, UniProt P11308 1-479); conditions: protein: recombinant; tags: N-terminal GST; dsDNA, one strand shown
T3 sequence: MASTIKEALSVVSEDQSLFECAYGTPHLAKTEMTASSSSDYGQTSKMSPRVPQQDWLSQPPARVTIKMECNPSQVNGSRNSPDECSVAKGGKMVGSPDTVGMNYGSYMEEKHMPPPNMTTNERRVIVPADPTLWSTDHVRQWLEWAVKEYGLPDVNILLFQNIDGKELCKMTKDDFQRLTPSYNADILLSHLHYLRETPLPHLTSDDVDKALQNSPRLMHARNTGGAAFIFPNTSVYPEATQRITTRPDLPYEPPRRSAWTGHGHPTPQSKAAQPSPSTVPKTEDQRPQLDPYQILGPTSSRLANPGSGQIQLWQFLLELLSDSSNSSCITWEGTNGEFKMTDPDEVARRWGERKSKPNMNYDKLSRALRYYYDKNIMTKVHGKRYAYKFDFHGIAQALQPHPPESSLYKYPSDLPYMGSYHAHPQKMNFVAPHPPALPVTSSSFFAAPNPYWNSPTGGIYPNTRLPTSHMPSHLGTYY
Outline: as §1

ELF1 = ELF1 (Homo sapiens, UniProt P32519 1-619); conditions: protein: recombinant; tags: N-terminal GST; dsDNA, one strand shown
Chain of ELF1 (P32519 whole entry): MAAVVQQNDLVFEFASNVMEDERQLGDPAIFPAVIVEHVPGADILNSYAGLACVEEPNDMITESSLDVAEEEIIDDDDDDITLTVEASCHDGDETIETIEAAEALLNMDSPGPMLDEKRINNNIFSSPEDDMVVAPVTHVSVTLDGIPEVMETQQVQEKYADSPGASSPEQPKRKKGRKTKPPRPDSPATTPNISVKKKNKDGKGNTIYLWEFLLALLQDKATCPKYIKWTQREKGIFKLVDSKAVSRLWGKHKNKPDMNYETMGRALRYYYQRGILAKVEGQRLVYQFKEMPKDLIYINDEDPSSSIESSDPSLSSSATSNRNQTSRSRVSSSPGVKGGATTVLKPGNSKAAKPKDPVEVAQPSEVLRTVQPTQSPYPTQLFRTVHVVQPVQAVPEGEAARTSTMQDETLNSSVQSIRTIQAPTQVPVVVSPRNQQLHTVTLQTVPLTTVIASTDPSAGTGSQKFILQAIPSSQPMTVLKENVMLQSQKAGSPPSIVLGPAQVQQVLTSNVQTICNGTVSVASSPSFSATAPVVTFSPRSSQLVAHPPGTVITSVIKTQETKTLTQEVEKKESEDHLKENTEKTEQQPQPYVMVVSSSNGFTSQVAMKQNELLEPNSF
Outline: as §1

SPI1 = SPI1 (Homo sapiens, UniProt P17947 1-270); conditions: protein: recombinant; tags: N-terminal GST; dsDNA, one strand shown
Outline: as §1

SPIB = SPIB (Homo sapiens, UniProt Q01892 1-262); conditions: protein: recombinant; tags: N-terminal GST; dsDNA, one strand shown
Chain of SPIB (Q01892 whole entry): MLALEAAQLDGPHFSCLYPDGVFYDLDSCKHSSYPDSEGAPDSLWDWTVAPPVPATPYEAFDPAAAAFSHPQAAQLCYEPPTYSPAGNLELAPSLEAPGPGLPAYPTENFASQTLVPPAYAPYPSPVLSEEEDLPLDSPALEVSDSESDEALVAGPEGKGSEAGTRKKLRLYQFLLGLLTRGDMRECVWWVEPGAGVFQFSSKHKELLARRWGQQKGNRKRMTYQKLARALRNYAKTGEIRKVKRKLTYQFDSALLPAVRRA
Outline: as §1

ELK3 = target: T4, ELK3 (Homo sapiens, UniProt P41970 1-407); conditions: protein: recombinant; tags: N-terminal GST; dsDNA, one strand shown
T4 sequence: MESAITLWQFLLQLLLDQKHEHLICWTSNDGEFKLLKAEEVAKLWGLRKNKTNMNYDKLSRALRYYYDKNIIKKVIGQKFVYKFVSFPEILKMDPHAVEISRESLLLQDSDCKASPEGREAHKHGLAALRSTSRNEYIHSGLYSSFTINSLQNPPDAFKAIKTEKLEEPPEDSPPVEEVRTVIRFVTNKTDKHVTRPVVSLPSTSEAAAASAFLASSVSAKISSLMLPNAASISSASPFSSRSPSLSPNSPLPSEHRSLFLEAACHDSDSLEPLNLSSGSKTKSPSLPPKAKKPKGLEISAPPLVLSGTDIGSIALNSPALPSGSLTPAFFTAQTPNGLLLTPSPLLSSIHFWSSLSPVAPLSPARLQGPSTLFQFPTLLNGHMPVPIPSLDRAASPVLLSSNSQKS
Outline: as §1

FEV = target: T5, FEV (Homo sapiens, UniProt Q99581 1-238); conditions: protein: recombinant; tags: N-terminal GST; dsDNA, one strand shown
T5 sequence: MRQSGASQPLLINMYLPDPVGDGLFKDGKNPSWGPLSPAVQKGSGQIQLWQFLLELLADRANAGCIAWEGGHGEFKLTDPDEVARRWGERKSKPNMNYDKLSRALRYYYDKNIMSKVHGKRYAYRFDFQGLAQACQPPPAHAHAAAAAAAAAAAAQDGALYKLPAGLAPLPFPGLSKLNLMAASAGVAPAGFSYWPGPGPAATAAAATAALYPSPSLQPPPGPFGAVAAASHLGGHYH
Outline: as §1

ETV5 = ETV5 (Homo sapiens, UniProt P41161 1-510); conditions: protein: recombinant; tags: N-terminal GST; dsDNA, one strand shown
Chain of ETV5 (P41161 whole entry): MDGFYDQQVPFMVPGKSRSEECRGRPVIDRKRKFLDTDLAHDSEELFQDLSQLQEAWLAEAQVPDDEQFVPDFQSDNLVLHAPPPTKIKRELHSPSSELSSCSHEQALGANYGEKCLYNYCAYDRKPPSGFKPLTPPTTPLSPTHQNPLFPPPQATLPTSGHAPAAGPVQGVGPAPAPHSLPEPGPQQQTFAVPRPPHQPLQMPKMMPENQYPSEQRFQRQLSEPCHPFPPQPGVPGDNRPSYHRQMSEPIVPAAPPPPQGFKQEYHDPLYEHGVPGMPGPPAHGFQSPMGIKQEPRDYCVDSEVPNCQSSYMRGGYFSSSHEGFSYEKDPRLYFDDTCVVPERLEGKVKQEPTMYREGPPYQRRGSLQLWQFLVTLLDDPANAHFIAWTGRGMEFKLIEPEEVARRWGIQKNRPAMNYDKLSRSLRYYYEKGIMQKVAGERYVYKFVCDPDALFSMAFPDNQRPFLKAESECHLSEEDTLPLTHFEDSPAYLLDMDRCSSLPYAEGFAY
Outline: as §1

HSF1 = HSF1 (Homo sapiens, UniProt Q00613 1-529); conditions: protein: recombinant; tags: N-terminal GST; chain copies: 3; dsDNA, one strand shown
Chain of HSF1 (Q00613 whole entry): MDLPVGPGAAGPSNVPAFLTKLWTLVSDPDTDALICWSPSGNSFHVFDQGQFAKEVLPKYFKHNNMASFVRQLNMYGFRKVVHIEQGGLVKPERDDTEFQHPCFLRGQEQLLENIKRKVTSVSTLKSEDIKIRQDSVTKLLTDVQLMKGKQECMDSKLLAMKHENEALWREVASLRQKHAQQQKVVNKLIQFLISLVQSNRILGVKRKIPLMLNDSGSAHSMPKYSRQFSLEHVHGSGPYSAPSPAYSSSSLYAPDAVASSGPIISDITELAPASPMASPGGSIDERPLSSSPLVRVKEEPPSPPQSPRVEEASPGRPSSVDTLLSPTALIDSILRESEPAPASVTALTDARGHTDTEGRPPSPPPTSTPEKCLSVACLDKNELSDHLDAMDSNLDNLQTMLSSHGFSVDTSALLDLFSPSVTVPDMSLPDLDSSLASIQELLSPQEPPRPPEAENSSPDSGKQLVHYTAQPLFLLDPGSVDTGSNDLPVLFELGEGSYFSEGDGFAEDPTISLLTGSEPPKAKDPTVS
Outline: as §1

SPIC = target: T6, SPIC (Homo sapiens, UniProt Q8N5J4 1-248); conditions: protein: recombinant; tags: N-terminal GST; dsDNA, one strand shown
T6 sequence: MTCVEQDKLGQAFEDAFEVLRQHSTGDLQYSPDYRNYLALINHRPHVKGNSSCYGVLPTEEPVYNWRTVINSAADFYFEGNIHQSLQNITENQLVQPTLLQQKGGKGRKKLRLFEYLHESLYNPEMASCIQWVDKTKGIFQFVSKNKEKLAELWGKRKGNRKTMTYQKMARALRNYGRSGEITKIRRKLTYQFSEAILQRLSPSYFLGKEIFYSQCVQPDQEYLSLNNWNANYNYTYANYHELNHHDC
Outline: as §1

ELF4 = ELF4 (Homo sapiens, UniProt Q99607 1-663); conditions: protein: recombinant; tags: N-terminal GST; dsDNA, one strand shown
Chain of ELF4 (Q99607 whole entry): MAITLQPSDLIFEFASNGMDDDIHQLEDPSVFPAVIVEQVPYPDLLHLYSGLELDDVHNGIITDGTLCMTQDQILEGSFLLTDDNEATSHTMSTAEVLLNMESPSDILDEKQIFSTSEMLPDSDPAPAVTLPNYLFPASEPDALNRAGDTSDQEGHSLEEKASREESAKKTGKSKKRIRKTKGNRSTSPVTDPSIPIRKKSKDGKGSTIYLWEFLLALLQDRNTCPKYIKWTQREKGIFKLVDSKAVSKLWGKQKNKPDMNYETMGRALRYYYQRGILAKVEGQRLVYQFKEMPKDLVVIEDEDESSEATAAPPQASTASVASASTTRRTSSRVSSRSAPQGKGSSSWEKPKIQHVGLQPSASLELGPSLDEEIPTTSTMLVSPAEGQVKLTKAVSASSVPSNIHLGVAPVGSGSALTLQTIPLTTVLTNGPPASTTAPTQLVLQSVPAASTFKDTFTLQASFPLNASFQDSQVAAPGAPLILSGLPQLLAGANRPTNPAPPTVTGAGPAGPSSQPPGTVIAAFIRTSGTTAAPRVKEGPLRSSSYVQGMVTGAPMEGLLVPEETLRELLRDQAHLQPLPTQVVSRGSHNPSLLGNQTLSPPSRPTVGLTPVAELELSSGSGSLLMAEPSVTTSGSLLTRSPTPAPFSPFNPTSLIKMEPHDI
Outline: as §1

ELK4 = target: T7, ELK4 (Homo sapiens, UniProt P28324-2 1-405); conditions: protein: recombinant; tags: N-terminal GST; dsDNA, one strand shown
T7 sequence: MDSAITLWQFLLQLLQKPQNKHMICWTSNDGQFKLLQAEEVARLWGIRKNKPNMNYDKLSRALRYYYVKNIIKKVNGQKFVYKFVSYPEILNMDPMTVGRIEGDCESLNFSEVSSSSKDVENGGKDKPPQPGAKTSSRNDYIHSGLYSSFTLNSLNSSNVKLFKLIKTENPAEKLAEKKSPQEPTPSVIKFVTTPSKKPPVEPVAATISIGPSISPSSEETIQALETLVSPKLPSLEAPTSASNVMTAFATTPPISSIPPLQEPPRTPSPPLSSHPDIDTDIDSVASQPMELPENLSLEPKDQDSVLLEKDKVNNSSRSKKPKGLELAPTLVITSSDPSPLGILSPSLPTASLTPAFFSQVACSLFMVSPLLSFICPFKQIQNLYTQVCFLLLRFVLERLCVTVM
Outline: as §1

ETV2 = target: T8, ETV2 (Homo sapiens, UniProt O00321 1-342); conditions: protein: recombinant; tags: N-terminal GST; dsDNA, one strand shown
T8 sequence: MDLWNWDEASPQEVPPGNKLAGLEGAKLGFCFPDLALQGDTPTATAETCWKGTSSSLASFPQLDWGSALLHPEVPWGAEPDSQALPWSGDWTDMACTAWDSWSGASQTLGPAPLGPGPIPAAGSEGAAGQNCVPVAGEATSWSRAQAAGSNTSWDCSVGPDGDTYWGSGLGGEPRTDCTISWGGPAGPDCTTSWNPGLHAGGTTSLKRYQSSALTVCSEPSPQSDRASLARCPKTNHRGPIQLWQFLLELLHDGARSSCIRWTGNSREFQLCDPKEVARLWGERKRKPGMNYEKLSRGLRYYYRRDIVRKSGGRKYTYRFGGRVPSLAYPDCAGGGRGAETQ
Outline: as §1

ELF3 = target: T9, ELF3 (Homo sapiens, UniProt P78545 1-371); conditions: protein: recombinant; tags: N-terminal GST; dsDNA, one strand shown
T9 sequence: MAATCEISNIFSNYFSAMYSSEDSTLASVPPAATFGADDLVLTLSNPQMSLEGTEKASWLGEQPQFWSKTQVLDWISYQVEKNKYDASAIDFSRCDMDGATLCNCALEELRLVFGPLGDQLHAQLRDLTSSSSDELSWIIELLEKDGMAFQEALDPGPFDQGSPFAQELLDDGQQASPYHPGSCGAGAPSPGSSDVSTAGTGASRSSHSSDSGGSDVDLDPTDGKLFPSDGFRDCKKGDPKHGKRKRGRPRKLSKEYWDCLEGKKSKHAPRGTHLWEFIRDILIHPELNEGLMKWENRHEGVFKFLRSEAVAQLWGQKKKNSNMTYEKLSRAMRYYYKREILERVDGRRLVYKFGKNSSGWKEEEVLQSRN
Outline: as §1

CRX = CRX (Homo sapiens, UniProt O43186 1-299); conditions: protein: recombinant; tags: N-terminal GST; dsDNA, one strand shown
Chain of CRX (O43186 whole entry): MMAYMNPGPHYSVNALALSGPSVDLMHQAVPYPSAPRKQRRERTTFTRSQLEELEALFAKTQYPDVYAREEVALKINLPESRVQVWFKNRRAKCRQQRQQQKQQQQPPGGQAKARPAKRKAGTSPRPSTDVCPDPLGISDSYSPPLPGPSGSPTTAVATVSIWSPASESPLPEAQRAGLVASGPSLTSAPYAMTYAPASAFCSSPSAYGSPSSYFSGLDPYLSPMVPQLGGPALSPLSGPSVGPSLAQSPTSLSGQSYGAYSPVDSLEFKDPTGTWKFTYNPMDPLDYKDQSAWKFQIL
Outline: as §1

Sequence: TACTGG
- binding signal (FLI1): 1.08 fold enrichment (6-mer frequency, TF over GST control)
- binding signal (GABPA): 1.19 fold enrichment (6-mer frequency, TF over GST control)
- binding signal (ERG): 1.13 fold enrichment (6-mer frequency, TF over GST control)
- binding signal (ELF1): 1.13 fold enrichment (6-mer frequency, TF over GST control)
- binding signal (SPI1): 1.08 fold enrichment (6-mer frequency, TF over GST control)
- binding signal (SPIB): 1.05 fold enrichment (6-mer frequency, TF over GST control)
- binding signal (ELK3): 1.07 fold enrichment (6-mer frequency, TF over GST control)
- binding signal (FEV): 1.01 fold enrichment (6-mer frequency, TF over GST control)
- binding signal (ETV5): 1.1 fold enrichment (6-mer frequency, TF over GST control)
- binding signal (HSF1): 1.49 fold enrichment (6-mer frequency, TF over GST control)
- binding signal (SPIC): 1.22 fold enrichment (6-mer frequency, TF over GST control)
- binding signal (ELF4): 1.19 fold enrichment (6-mer frequency, TF over GST control)
- binding signal (ELK4): 1.15 fold enrichment (6-mer frequency, TF over GST control)
- binding signal (ETV2): 1.3 fold enrichment (6-mer frequency, TF over GST control)
- binding signal (ELF3): 1.17 fold enrichment (6-mer frequency, TF over GST control)
- binding signal (CRX): 1.35 fold enrichment (6-mer frequency, TF over GST control)

Source: article PMC7862700, “An all-to-all approach to the identification of sequence-specific readers for epigenetic DNA modifications on cytosine”
